We go through 90 compounds from PubChem BioAssay AID1851 (National Center for Advancing Translational Sciences (NCATS), 2009).

Several values for one entry are separate records, joined by “and”; a condition that tells them apart may be missing. Identical values can stand only once. Screen size: about 16,000 compounds; about 5,800 (36%) were called active. About 23% were inconclusive and are not listed. Calls come from the whole dose curve; as a rule, active = well fitted curve in the direction sought with a large enough effect; inconclusive = small, poorly fitted or top-dose-only effect, or effect the other way; inactive = no such curve, though single readings can be large or run the other way. The list shows a part of the results.

The term AC50 denotes the concentration at which the activity in the assay is half-maximal.
% is set by controls: 0 for no effect and ±100 for the full control effect.

The target of this assay is Cytochrome P450 2C19 (Homo sapiens) (UniProt P33261). Kind of assay: Cytochrome panel assay with activity outcomes. Conditions: recombinant CYP, pro-luciferin dealkylation, luminescence, p450-cyp2c19; series mostly up to 57.1 µM.
Cytochrome P450 2C19 (Homo sapiens), sequence (P33261 whole entry, looked up): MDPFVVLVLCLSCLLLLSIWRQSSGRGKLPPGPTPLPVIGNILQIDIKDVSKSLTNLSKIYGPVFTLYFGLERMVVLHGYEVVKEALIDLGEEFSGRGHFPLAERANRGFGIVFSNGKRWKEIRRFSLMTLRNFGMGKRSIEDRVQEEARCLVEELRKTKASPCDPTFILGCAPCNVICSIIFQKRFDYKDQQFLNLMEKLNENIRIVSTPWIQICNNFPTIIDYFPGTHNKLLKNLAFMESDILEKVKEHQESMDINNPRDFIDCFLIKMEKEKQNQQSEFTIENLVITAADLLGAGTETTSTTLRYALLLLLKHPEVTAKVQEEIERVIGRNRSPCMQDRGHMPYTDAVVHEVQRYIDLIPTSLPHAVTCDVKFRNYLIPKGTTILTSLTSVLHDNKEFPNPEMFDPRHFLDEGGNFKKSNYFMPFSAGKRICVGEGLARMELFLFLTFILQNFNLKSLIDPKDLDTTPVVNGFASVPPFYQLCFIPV
As to `O=C1C(O)=C(O)C(=O)C(O)=C1O`, the AC50 entry was “inactive”. Consider `Cc1ccc(NC(=O)CCc2ccc(S(=O)(=O)NC3CCCCC3)cc2)cc1`, for which the AC50 was 15.8 µM (active).

`O=C(NCCc1ccc(Cl)cc1)c1ncn[nH]1`: the AC50 result was “inactive”. For `Cn1cccc1/C=N/NC(=O)c1sc2ccccc2c1Cl`, the AC50 was 7.94 µM (active). Turning to `C=CCSc1nc(Oc2ccccc2)c2sccc2n1`, the AC50 is 2.24 µM (active). As for `COC(=O)C/C=C\[C@@H](C)[C@@H](/C=N\O[C@@H](C)c1cn([C@H](CO)Cc2ccccc2)nn1)NS(=O)(=O)c1ccc(C)cc1`, the activity, negative = inhibition was 14.8% [at 11.4 µM] (inactive) and -27.5% [at 11.4 µM] (inactive). Take `O=C(CNC1CCCCCC1)Nc1ccccc1N1CCCCC1`: the AC50 is 4.47 µM (active).

For the compound `Cc1nonc1NC(=O)N1CCCC1`, the AC50 result is “inactive”. Take `O=C(Oc1ccccc1)N1CCC[C@@]2(CCN(c3ccccn3)C2)C1`: the concentration at half-maximal activity (AC50) was 5.01 µM (active). Still for that read-out and setting: for `CCOc1cc(C2NN=C(c3ccccc3)S2)ccc1OCc1ccccc1Cl` (stereo not given) the value was 5.01 µM (active); for `CNc1ncncc1-c1ccccc1C`, “inactive”; for `CS(=O)(=O)N(Cc1cc2ccccc2[nH]c1=O)C1CCCCC1`, 15.8 µM (active). For the compound `CN(C)CCCO[C@H]1[C@@H]2OC(C)(C)O[C@@H]2O[C@@H]1[C@H](O)CO`, the AC50 entry is “inactive”.

As for `CC(C)NC(=O)N1CCCC2(CCN(C(=O)c3csnn3)CC2)C1`, the AC50 entry was “inactive”. On to `COc1ccccc1CN1CCCC2(CCNCC2)C1`, for which the AC50 entry is “inactive”.

On to `CCCc1nnc(SCC(=O)N2CCCC(C)C2)n1CC1CCCO1` (stereo not given), for which the AC50 entry is “inactive”. With `O=C1CSC(c2ccccn2)N1c1ccc(Cl)c(Cl)c1` (stereo not given), the AC50 is 3.55 µM (active).

Turning to `NCC[C@H](N)C(=O)O`, the activity, negative = inhibition was -4.53% [at 11.4 µM] (inactive). Regarding `CC(C)(C)c1ccc(CN(Cc2ccco2)Cc2nnnn2C2CCCC2)cc1`, the AC50 was 2.24 µM (active).

Take `O=C(O)CCCSc1ccccc1`: the activity, negative = inhibition is 31.6% [at 11.4 µM] (inactive). Consider `CC(=O)N1CCC2(CCN(Cc3nccs3)CC2)CC1`, for which the AC50 entry is “inactive”. With `C=CCNC(=O)c1onc(CSc2ccc(F)cc2)c1C(=O)O`, the AC50 was 5.62 µM (active). Turning to `C[C@@H]1CCC[C@H](C)N1NC(=O)c1ccc(Cl)c(S(N)(=O)=O)c1`, the activity, negative = inhibition was 5.63% [at 25.6 µM] (inactive). For the compound `COc1ccc(CN(CCC#N)C(=S)NC(=O)c2ccccc2)cc1`, the AC50 is 7.94 µM (active). With `COc1ccc(-c2csc(NC(=O)CCn3cnc4ccccc4c3=O)n2)cc1OC`, the AC50 was 2.82 µM (active). Still for that read-out and setting: for `O=C(Nc1cccc(-c2nc3ncccc3o2)c1)c1sc2cc(Cl)ccc2c1Cl` the value was “inactive”; for `Cc1nn(C(C)(C)C)c(OC(=O)c2ccco2)c1Sc1ccccc1`, 7.08 µM (active). For `O=C(O)c1ccccc1/C=N\N=C1c2ccccc2-c2ccccc21`, the activity, negative = inhibition was 2.09% [at 11.4 µM] (inactive). In the case of `Nc1nc(N)c2nn(-c3ccc(C(=O)O)cc3)nc2n1`, the activity, negative = inhibition was 19.9% [at 11.4 µM] (inactive).

Regarding `COC(=O)[C@@]1(Cc2ccccc2)[C@H]2c3cc(C(=O)N4CCCC4)[nH]c3C[C@H]2CN1C(=O)c1ccccc1`, the AC50 was 0.501 µM (active). For `Cc1ccc(/C=C/c2nnc(-c3ccc(C)cc3)o2)cc1`, the AC50 result was “inactive”. For `COc1cccc(-c2cc(NCc3cccnc3)ncn2)c1`, the AC50 is 10 µM (active). For the compound `CCOc1ccc(C(F)(F)F)cc1NC(C)=O`, the AC50 was 28.2 µM (active). In the case of `O=C1C2Sc3[nH]c(=O)sc3C(c3ccccc3)C2C(=O)N1c1ccccc1` (stereo not given), the AC50 is 2.24 µM (active). Regarding `Cc1cc(OC(=O)c2ccc(Cl)cc2)cc(=O)n1C`, the AC50 result was “inactive”. Take `Cc1oc(-c2cccs2)[n+]([O-])c1C`: the AC50 result was “inactive”. The same measure, in the same setting: for `C[C@@]1(C(=O)O)NCCc2cc(O)c(O)cc21` the value was “inactive”; for `CSc1nc(Cl)cc(N(CCO)CCO)n1`, “inactive”.

As to `S=C1N(c2ccccc2)C(c2ccc(Cl)cc2)N2CCCN12` (stereo not given), the AC50 was 2.24 µM (active).

With `O=C(O)c1ccc(NCc2nc3cc4ccccc4cc3[nH]2)cc1`, the activity, negative = inhibition was 60.6% [at 11.4 µM] (inactive).

As for `CCCCNS(=O)(=O)c1ccc(OC)c(Cl)c1Cl`, the AC50 was 0.794 µM (active). Same read-out and setting: for `Cn1c(C(F)(F)F)nc2c(=O)oc3ccccc3c21` the value was “inactive”; for `O=C(NCCc1ccc(Cl)cc1)C1CCN(S(=O)(=O)N2CCC3(CC2)OCCO3)CC1`, 4.47 µM (active); for `CCn1c(O)c(/C=C2\C=Nc3ccccc32)sc1=Nc1ccc(C)cc1`, 2 µM (active). For `C[C@@H](C(=O)NCc1ccccn1)[C@@H]1C[C@@]1(C)[C@@H](NC(=O)OCc1ccccc1)c1ccccc1`, the AC50 is 2.51 µM (active). On the same count and under the same terms, the entry for `CCNC(=O)C/C(C)=N/NC(=O)C12CC3CC(CC(C3)C1)C2` is “inactive”. For `Clc1cccc(C=NC=Nc2cccc(Cl)c2)c1`, the AC50 is 10 µM (active). On to `Cc1cc(F)ccc1S(=O)(=O)Nc1ccccc1C(=O)Nc1ccccc1N1CCOCC1`, for which the AC50 was 1.58 µM (active). With `CC(CO)Nc1nc(SCc2ccccc2)nc2sc3c(c12)CCC3` (stereo not given), the AC50 is 3.16 µM (active). As to `CN(Cc1ccco1)c1ncnc2ccc(-c3ccccc3Cl)cc12`, the AC50 was 3.16 µM (active). On the same count and under the same terms, for `COc1cc(/C=C2\SC(=S)N(Nc3ccccc3)C2=O)cc(OC)c1OC` the value was 11.2 µM (active). On to `COc1ccc(CNc2ncncc2-c2ccccc2C)c(OC)c1`, for which the AC50 is 1.58 µM (active). Regarding `CCc1ccc(CSc2nccn2-c2ccccc2)cc1`, the AC50 was 1.58 µM (active). `O=C(Nc1ccccc1N1CCOCC1)c1ccccc1[N+](=O)[O-]`: the AC50 entry is “inactive”. For the compound `COC(=O)c1sccc1-c1ccc(C(=O)Nc2cccc(Cl)c2)o1`, the AC50 was 3.16 µM (active). As to `O=c1cnc2cnc(Nc3ccccc3)nc2n1Cc1cccs1`, the AC50 entry was “inactive”. For `COc1ccc(CNC(=O)C2CC(c3cccc([N+](=O)[O-])c3)=NO2)cc1` (stereo not given), the AC50 was 10 µM (active).

With `CC(CCc1ccccc1)NS(=O)(=O)c1ccccc1` (stereo not given), the AC50 was 2.51 µM (active). For `CCOC(=O)N1CCC(NC(=O)CSCc2cnn(-c3ccccc3)c2-n2cccc2)CC1`, the AC50 is 5.01 µM (active). Consider `O=C(O)CP(=O)(O)O`, for which the AC50 result was “inactive”. For the compound `Nc1ccc(-c2sc(N)nc2-c2ccccc2)cc1`, the AC50 is 7.94 µM (active). For the compound `COC(=O)C1CCC(C)(C(=O)Nc2ccccc2)C1(C)C` (stereo not given), the AC50 is 3.55 µM (active).

Regarding `O=c1cnc2cnc(N3CCOCC3)nc2n1Cc1ccc(F)cc1`, the AC50 was 3.98 µM (active). On the same count and under the same terms, for `CC(=O)NCCNc1ncnc2ccc(-c3ccoc3)cc12` the value was “inactive”.

For `Cc1cccc(C)c1NC(=O)Nc1ccc(S(N)(=O)=O)cc1`, the activity, negative = inhibition was 23.1% [at 11.4 µM] (inactive). Take `O=C(/C=C\c1ccc(O)c(O)c1)O[C@@H](Cc1ccc(O)c(O)c1)C(=O)O`: the AC50 entry was “inactive”. On the same count and under the same terms, the figure for `CCOc1ccccc1C1C(C#N)=C(N)Oc2n[nH]c(CC)c21` (stereo not given) is 6.31 µM (active). Turning to `O=C(c1cccc(F)c1)N1CCC2(CC1)CCN(c1ccc(-c3ccccc3)cc1)CC2`, the AC50 result was “inactive”. As for `COc1cccc2c(=O)c(C(=O)NCc3cccs3)c[nH]c12`, the AC50 was 7.94 µM (active). Take `O=C(CN(C(=O)CSc1nc2ccccc2o1)c1cccc(F)c1)NC1CCCCC1`: the AC50 was 1 µM (active). In the case of `CCOC(=O)c1ccc(NC(=O)Nc2ccc3c4c(cccc24)C(=O)N3CC)cc1`, the AC50 is 11.2 µM (active). Turning to `Cc1ccc2c(c1)N(CC(=O)NC1CCC(C)CC1)C(=O)CO2` (stereo not given), the AC50 was 2.82 µM (active). The same measure, in the same setting: for `COc1ccccc1CNc1ncncc1-c1ccccc1C(F)(F)F` the value was 1.58 µM (active); for `Cc1cccc(NC(=S)NC(=O)c2cccs2)n1`, 3.55 µM (active).

For the compound `COc1cccc(Nc2ncc3nc(-c4cc(F)cc(F)c4)c(=O)n(CCC#N)c3n2)c1`, the AC50 result was “inactive”. On to `Cc1cc(NC(=O)CSc2ccc3nnc(-c4ccc(F)cc4)n3n2)no1`, for which the AC50 result is “inactive”. Same read-out and setting: for `CCOC(=O)N1CCN(c2nc(-c3cccs3)cc(C(F)(F)F)n2)CC1` the value was 3.98 µM (active). Regarding `Cc1ccccc1OCCNC(=S)Nc1ccccc1`, the AC50 is 0.794 µM (active).

For the compound `COC(=O)c1ccccc1NC(=O)c1ccc(Cn2cc(Cl)cn2)o1`, the AC50 is 1.12 µM (active). On the same count and under the same terms, the figure for `COc1cccc(NC(=S)NNC(=O)C(C)n2nc(C)c([N+](=O)[O-])c2C)c1` (stereo not given) is 7.94 µM (active). On the same count and under the same terms, for `CC(C)CNC(=O)CCCc1c[nH]c2ccccc12` the value was 2.24 µM (active); for `NCCS`, “inactive”. On the same count and under the same terms, the entry for `COC(=O)[C@@]1(Cc2ccc(F)cc2)[C@H]2c3cc(C(=O)N4CCCC4)n(Cc4ccc(S(C)(=O)=O)cc4)c3C[C@H]2CN1C(=O)c1ccccc1` is “inactive”; for `N=c1n(CCN2CCOCC2)c2ccccc2n1CC(=O)c1ccc(Cl)c(Cl)c1` it is 6.31 µM (active); for `COC(=O)C1C(=O)C2=C(CC1C)NC(=O)CC2c1cccc(C)c1` (stereo not given) it is 11.2 µM (active).

As for `CCNc1ncc2nc(-c3ccccc3)c(=O)n(CCc3ccccc3)c2n1`, the AC50 is 1 µM (active).

With `CC(C)=CCNc1ncnc2nc[nH]c12`, the activity, negative = inhibition was 26.8% [at 11.4 µM] (inactive). With `C=CCn1c(=O)c2c(nc(-c3ccc(S(=O)(=O)O)cc3)n2C)n(C)c1=O`, the AC50 result is “inactive”. With `C=CC[C@@H]1C=C[C@@H](O/N=C\[C@@H](OC)[C@H](C)/C=C\CC(=O)OC)[C@@H](CO)O1`, the activity, negative = inhibition was -6.92% [at 11.4 µM] (inactive).

Consider `Cc1cccc(OCCCCCn2ccnc2)c1`, for which the AC50 was 0.0398 µM (active).
